Measured values: PubChem BioAssay (EPA / NIEHS)
The source made the active and inactive calls. How the source made its calls: active means hit-call score of the fitted dose curve at least 0.9, where 1 is the maximum; inactive means score below 0.9.

Assay: ATG_DR4_LXR_CIS: Attagene CIS-FACTORIAL HepG2 Assay for human Liver X Receptor (LXR), DR4 submotif (AID 2282929)
Details: HepG2 Attagene DR4 cis-reporter, mRNA transcription; actives raise or lower the signal
Experimental: ATG_CIS is a cell-based, multiplexed-readout assay that uses HepG2, a human liver cell line, with measurements taken at 24 hours after chemical dosing in a 24-well plate.ATG_DR4_LXR_CIS is one of 52 assay component(s) measured or calculated from the ATG_CIS assay. It is designed to make measurements of mRNA induction, a form of inducible reporter, as detected with fluorescence intensity signals by Reverse transcription polymerase chain reaction (RT-PCR) and Capillary electrophoresis technology.Data from the assay component ATG_DR4_LXR_CIS was analyzed into 1 assay endpoint. This assay endpoint, ATG_DR4_LXR_CIS, was analyzed with bidirectional fitting relative to DMSO as the negative control and baseline of activity. Using a type of inducible reporter, measures of mRNA for gain or loss-of-signal activity can be used to understand the reporter gene at the transcription factor-level as they relate to the gene NR1H2 and NR1H3. Furthermore, this assay endpoint can be referred to as a primary readout, because this assay has produced multiple assay endpoints where this one serves a reporter gene function. To generalize the intended target to other relatable targets, this assay endpoint is annotated to the nuclear receptor intended target family, where the subfamily is non-steroidal.
Human liver HepG2 cells are transiently transfected with multiple reporter transcription units (MRTUs) in 6-well plates using FuGene 6 reagent (Roche; 3 ml FuGene/1 mg DNA). The MRTU constructs are regulated by a cis-regulating element (promoter). […] A major difference between the CIS and TRANS system is that in CIS activities of endogenous TFs are measured, whereas the TRANS assay evaluates changes in activities of exogenous, chimeric NR-Gal4 proteins. […] At the end of 24 hour incubation, total RNA was isolated using TriZol reagent (Invitrogen). The isolated RNA is then reverse-transcribed using oligo(dT) primer and Mo-MLV reverse transcriptase (Invitrogen) with DNAse I (Ambion) treatment for 30 min. The one-tenth of the produced cDNA was amplified by PCR using Taq DNA polymerase (Invitrogen) and two reporter sequence-specific primers. The PCR products were fluorescently labeled by primer extension with 6-arboxyfluorescein (6-FAM) 5'-labeled reporter sequence-specific primer (2 min at 95 C, 20 s at 68 C and 10 min at 72 C) and these products were digested with 5U of HpaI (New England Biolabs) for 2h at 37 C. The fragments were purified using Qiaquick PCR columns (Qiagen), analyzed on an ABI 3130xL genetic analyzer (Applied Biosystems) with peak positions identified by using a set of X-rhodamine (ROX)-labeled MapMarker1000 molecular weight standards (BioVentures). The raw capillary electrophoresis data was processed using Attagraph software (Attagene).
In the case of `O=C(Cl)c1ccc(Cl)cc1Cl`, the outcome is reported as “inactive”. In the case of `NC(=O)C(F)(F)C(F)(F)C(F)(F)C(F)(F)C(F)(F)C(F)(F)C(F)(F)F`, the outcome is reported as “inactive”. In the case of `Cc1ccc(O)c(-n2nc3ccccc3n2)c1`, the outcome is reported as “inactive”. With `O=C(O)C(F)(F)C(F)(F)C(F)(F)C(F)(F)C(F)(F)C(F)(F)C(F)F` the outcome was “inactive”. With `CCCCOC(=O)C(C)O` (stereo not given) the outcome was “inactive”. With `C=CCOC(=O)CC(C)C` the outcome was “inactive”. With `NCC(F)(F)C(F)(F)C(F)(F)C(F)(F)C(F)(F)C(F)(F)F` the outcome was “inactive”. For `O=C(c1ccccc1)c1ccc(O)cc1O`, the outcome was “inactive”. With `NC(=O)C(F)(F)C(F)(F)C(F)(F)F` the outcome was “inactive”. With `CC1=CCC(=O)O1` the outcome was “inactive”. With `Oc1ccc(C2(c3ccc(O)c(C4CCCCC4)c3)CCCCC2)cc1C1CCCCC1` the AC50 was 2.73 µM (active). With `Nc1cc([N+](=O)[O-])cc(Cl)c1O` the outcome was “inactive”. With `CC(O)C#CC(C)O` (stereo not given) the AC50 was 64.9 µM (active). With `Cc1cc(O)c(C(C)(C)C)cc1C(C)(C)C` the outcome was “inactive”. In the case of `OCC(O)CC(F)(F)C(F)(F)C(F)(F)C(F)(F)F` (stereo not given), the outcome is reported as “inactive”. For `C[Si](C)O[Si](C)C`, the outcome was “inactive”. For `CCc1cc(Cc2cc(CC)c(N)c(CC)c2)cc(CC)c1N`, the AC50 was 24.2 µM (active). For `CCOC(=O)CC(=O)C(F)(F)C(F)(F)F`, the outcome was “inactive”. With `CC(=O)CCC(C)C` the outcome was “inactive”. With `CC(C)(C)c1cc(CCC(=O)NCCCCCCNC(=O)CCc2cc(C(C)(C)C)c(O)c(C(C)(C)C)c2)cc(C(C)(C)C)c1O` the outcome was “inactive”. For `OCCCC(F)(F)C(F)(F)C(F)(F)C(F)(F)C(F)(F)C(F)(F)C(F)(F)C(F)(F)F`, the outcome was “inactive”. With `OC(O)C(F)(F)C(F)(F)F` the AC50 was 150 µM (active). For `CCCCOC(=O)[C@H](C)O`, the outcome was “inactive”. In the case of `CN1CN(C)CN(C)C1`, the AC50 is reported as 135 µM (active). For `C=CC(=O)OCC(F)(F)C(F)(F)C(F)(F)COC(=O)C=C`, the AC50 was 31.7 µM (active). In the case of `Nc1cccnc1N`, the AC50 is reported as 53.5 µM (active). With `O=C1c2c(O)ccc(Nc3ccc(CCO)cc3)c2C(=O)c2c([N+](=O)[O-])ccc(O)c21` the outcome was “inactive”. In the case of `CC(C)(C)c1cc(CCC(=O)OCC(COC(=O)CCc2cc(C(C)(C)C)c(O)c(C(C)(C)C)c2)(COC(=O)CCc2cc(C(C)(C)C)c(O)c(C(C)(C)C)c2)COC(=O)CCc2cc(C(C)(C)C)c(O)c(C(C)(C)C)c2)cc(C(C)(C)C)c1O`, the outcome is reported as “inactive”. With `NCC(F)(F)C(F)(F)C(F)(F)C(F)(F)C(F)(F)C(F)(F)C(F)(F)C(F)(F)F` the outcome was “inactive”. For `O=c1cccc[nH]1`, the outcome was “inactive”. For `OCC(F)(F)C(F)(F)C(F)(F)C(F)(F)C(F)(F)C(F)(F)CO`, the outcome was “inactive”. For `Nc1c(Br)cc([N+](=O)[O-])cc1Br`, the outcome was “inactive”. With `OCC(F)(F)C(F)(F)C(F)(F)CO` the outcome was “inactive”. In the case of `O=C1OC(=O)c2ccc3c4c(ccc1c24)C(=O)OC3=O`, the outcome is reported as “inactive”. In the case of `O=S(=O)(O)c1ccc(Cl)cc1`, the outcome is reported as “inactive”. For `CCCCCCCCCc1ccc(OCCO)cc1`, the AC50 was 19.3 µM (active). In the case of `O=C1c2ccccc2C(=O)c2c(Cl)cccc21`, the outcome is reported as “inactive”. For `CCC/C=C/CO`, the outcome was “inactive”. In the case of `C#CC(O)CCC` (stereo not given), the outcome is reported as “inactive”. With `CNS(=O)(=O)C(F)(F)C(F)(F)C(F)(F)C(F)(F)C(F)(F)C(F)(F)C(F)(F)C(F)(F)F` the outcome was “inactive”.
